Compounds with a hit are over-represented: about 16% of the library has one in this group of screens.
TDP1 cell noCPT – qHTS for Inhibitors of human tyrosyl-DNA phosphodiesterase 1 (TDP1): qHTS in cells in absence of CPT; Potency, µM (titrated, usually from 46.2 µM), usual class: inhibitors; DT40 Tdp1-/- hTDP1 cells, no CPT, ATP luminescence, 48 h; 420,000 tested, 15% active; further: nearly all actives have a fitted effect of over 55% in size
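Readout: luminescence from CellTiter-Glo after 30 min in the dark at RT. Cells: DT40 Tdp1-/- with stable hTDP1, 400/well. Exposure: compounds alone, ≥48 hr, 37 °C.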
miR-21 act – qHTS Assay for Modulators of miRNAs and/orActivators of miR-21; Potency, µM (series often up to 38.3 µM), hits mostly activators; HeLa miR-21 FLuc reporter, luciferase, 48 h; 340,000 tested, under 10 active;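 further: miR-21 action dims this reporter so a rising signal means less miR-21 action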
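HeLa cells stably expressing CMV-driven firefly luciferase with a downstream miR-21 binding sequence, endogenously expressing miR-21, were treated with titrations (up to about 40uM final) for 48 hours at 37 degree Celsius. Luciferase luminescence was read after lysis.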
DT40 TDP1 CPT – qHTS for Inhibitors of human tyrosyl-DNA phosphodiesterase 1 (TDP1): qHTS in cells in presence of CPT | chicken DT40 Tdp1-/-;hTDP1 cells + 20 nM CPT, ATP luminescence, 48 h | Potency, µM (top dose mostly 46.2 µM), most hits filed as inhibitors | 420,000 tested, 12% active | AID 686979, 2013; further: nearly all actives have a fitted effect of over 55% in size
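Chicken DT40 Tdp1-/- cells stably complemented with human TDP1 were seeded at 400 cells/well in medium containing 20 nM camptothecin, exposed to pin-transferred compounds, and grown at 37 °C for at least 48 hr. Viability was read as ATP luminescence.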
TDP1 inh – qHTS Assay for Inhibitors of Tyrosyl-DNA Phosphodiesterase (TDP1). Tyrosyl-DNA phosphodiesterase 1 (Homo sapiens), Q9NUW8. recombinant TDP1, AlphaScreen DNA substrate cleavage. Potency, µM (series often up to 130 µM), hits mostly inhibitors. 350,000 tested, 0.28% active. AID 485290, 2010; further: nearly all actives have a fitted effect of over 40% in size
Target sequence (Q9NUW8 whole entry, looked up): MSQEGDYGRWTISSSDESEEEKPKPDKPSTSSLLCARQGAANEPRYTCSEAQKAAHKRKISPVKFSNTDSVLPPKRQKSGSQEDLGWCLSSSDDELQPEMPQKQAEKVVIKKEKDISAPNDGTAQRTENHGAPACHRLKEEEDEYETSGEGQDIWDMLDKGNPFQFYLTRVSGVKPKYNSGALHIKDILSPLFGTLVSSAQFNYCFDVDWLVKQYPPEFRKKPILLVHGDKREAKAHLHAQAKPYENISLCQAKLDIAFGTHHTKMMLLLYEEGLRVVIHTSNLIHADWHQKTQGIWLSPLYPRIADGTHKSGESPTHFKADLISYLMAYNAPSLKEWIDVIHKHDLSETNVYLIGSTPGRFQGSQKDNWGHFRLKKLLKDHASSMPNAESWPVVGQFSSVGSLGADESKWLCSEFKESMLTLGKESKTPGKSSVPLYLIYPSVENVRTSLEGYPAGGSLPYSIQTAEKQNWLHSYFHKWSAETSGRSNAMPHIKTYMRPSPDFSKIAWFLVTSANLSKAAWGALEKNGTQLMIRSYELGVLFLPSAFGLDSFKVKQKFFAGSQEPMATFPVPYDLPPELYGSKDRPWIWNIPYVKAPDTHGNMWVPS
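Tdp1 1 nM final; 15 min RT w/ cpd; substrate 15 nM, 5 min; beads 10 ug/ml, 10 min; AlphaScreen read. Neg ctrl: no enzyme.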
uPA generation – qHTS for Inhibitors of Cell Surface uPA Generation. cell surface uPA generation assay, qHTS. Potency, µM (top dose mostly 38.3 µM), most hits filed as inhibitors. 330,000 tested, 0.31% active. AID 540303, 2011; active means well fitted inhibition curve with a large enough effect; inconclusive means small, poorly fitted or top-dose-only effect; inactive means no such curve, though single readings can be large or run the other way; tested in mouse RAW 264.7 cells; further: nearly all actives have a fitted effect of over 55% in size
A number is an active result; 0 = inactive; ? = inconclusive; - = not tested or not shown; [ ] = another dose, or the depositor's remark. Unless noted, the call rests on the fitted dose curve; in most records, active means well fitted curve in the direction sought with a large enough effect; inconclusive means small, poorly fitted or top-dose-only effect, or another doubt; inactive means no such curve, though single readings can be large; an effect the other way counts as inactive or inconclusive.

SMILES | TDP1 cell noCPT | miR-21 act | DT40 TDP1 CPT | TDP1 inh | uPA generation
C#CCOCCOCCOCCNc1nc(N2CCN(C(=O)CCCCCCCCCCNC(=O)[C@@H]([C@H](C)O)n3cc(C)nn3)CC2)nc(N2CCN(C(=O)CCCCCCCCCCNC(=O)[C@@H]([C@H](C)O)n3cc(C)nn3)CC2)n1 | 23.1µM | - | ? | 0 | 0
COc1ccc(Cc2c(C3CCCCC3)nc3ccc(Br)cn23)c(C)c1 | 23.1µM | - | 16.4µM | - | -
CCc1cc2cc(C)cc(C)c2nc1SCC(=O)N1CCCC1 | ? | 0 | 29µM | 0 | 0
COc1cccc(CN(C)C(=O)c2cc(S(=O)(=O)N3CCN(c4ccccc4)CC3)ccc2Cl)c1 | 16µM | 0 | 23µM | 0 | 0
CCOc1ccc(-c2cc(C(=O)N/N=C(\C)c3cccnc3)c3ccccc3n2)cc1 | ? | 0 | ? | 0 | 0
Cc1cccc(C)c1NC(=O)C(c1ccccc1)N1CCN(C/C=C/c2ccccc2)CC1 (centres undefined) | ? | - | 18.4µM | - | -
CCn1cc(C(=O)N[C@@H](C)C(=O)NCCCN2CCOCC2)c(=O)c2cc3c(cc21)OCO3 | 0 | 0 | 0 | 0 | 0
Cc1ccc(C)c(N(CC(=O)NCc2ccco2)C(=O)CNS(=O)(=O)c2ccc(F)cc2)c1 | 0 | 0 | 0 | - | 0
COCCN(C(=O)Cc1cccs1)C(C(=O)NCc1ccc(OC)cc1)c1ccc(C(C)C)cc1 (centres undefined) | ? | 0 | ? | 0 | 0
CS(=O)(=O)Nc1ccc(C(=O)CC(=O)Nc2ccc([N+](=O)[O-])cc2)cc1 | 0 | 0 | 0 | - | 0
CC(=O)N1CCN(c2nc3c(F)cc(F)cc3s2)CC1 | 0 | 0 | 0 | 0 | -
COc1ccc2[nH]c3c(c2c1)CCN1C(=O)C(CC(=O)NC/C=C(\C)CCC=C(C)C)C[C@H](C(=O)N(C(C)C)C(C)C)[C@@]31C (some centres undefined) | 18µM | - | ? | 0 | ?
O=C(Nc1ccon1)C1CCN(S(=O)(=O)c2cccs2)CC1 | 23µM | 0 | ? | 0 | 0
O=C(CNC(=O)C1CCCCC1)NC1=NCCS1 | ? | 0 | 26µM | 0 | 0
Cc1ccc(C(=O)OCC(=O)Nc2ccccc2)cc1NC(=O)c1ccco1 | 0 | 0 | 0 | 0 | 0
O=C(Nc1ccc(-c2csnn2)cc1)C1CC1 | ? | 0 | ? | 0 | 0
O=C(CN1C(=O)/C(=C/c2ccc(C(F)(F)F)cc2)Sc2ccccc21)NCCCN1CCOCC1 | ? | 0 | 26µM | 0 | ?
Cc1nc(N2CCN(C(=O)c3cccs3)CC2)c2c3c(sc2n1)CCCC3 | ? | 0 | ? | 0[0.0935 µM] | 0
Cc1ccc(C(=O)NNC(=O)COc2ccc(Cl)cc2C)o1 | ? | - | ? | 0 | 0
CCOc1ccc(-c2nonc2NC(=O)c2oc3cc(C)ccc3c2C)cc1 | ? | 0 | 23.1µM | 0 | -
CC(C)N(C#N)c1nc(N2CCOCC2)nc(N2CCOCC2)n1 | 10µM | 0 | 21µM | 0 | 0
CCOC(=O)c1sc(=S)n(C)c1NC(=O)c1cccc(Br)c1 | 20.6µM | 0 | 20.6µM | 0 | 0
Cc1ccc(C)c(N2CCN(C(=O)c3cn(C)c4ccc(S(=O)(=O)N(C)C)cc4c3=O)CC2)c1 | ? | 0 | 0 | 0 | 0
CC(=O)c1ccc(N2CCN(S(=O)(=O)c3ccc4c(c3)C(C)(C)C(=O)N4)CC2)cc1 | ? | 0 | 0 | 0 | -
O=C(N/N=C/c1cccc([N+](=O)[O-])c1)c1ccc(CN2CCOCC2)cc1 | 0 | 0 | 0 | 0 | 0
SMILES | TDP1 cell noCPT | miR-21 act | DT40 TDP1 CPT | TDP1 inh | uPA generation
O=C(COC(=O)c1cc[n+]([O-])cc1)NC(=O)c1ccc(OC(F)F)cc1 | 0 | - | 0 | 0 | 0
Cc1oncc1-c1cn2ccccc2n1 | 0 | 0 | 0 | 0 | 0
COc1ccccc1-c1cc(C(=O)Nc2c(C)nn(Cc3ccc(Cl)cc3)c2C)no1 | 21µM | ? | 21µM | 0 | -
O=C(Nc1ccc(Cl)cc1)N1CCC(c2nc(-c3ccccc3Cl)no2)CC1 | 18.4µM | 0 | 23.1µM | 0 | 0
CCOC(=O)Cn1cc(C#N)c2ccccc21 | 0 | 0 | 0 | 0 | 0
CCOc1ccc(Cn2nnc(C(=O)NCCc3ccccc3)c2N)cc1 | 0 | 0 | 0 | 0 | 0
O=C(NCCc1ccccc1)C(=O)c1cn(CC(=O)N2CCCC2)c2ccccc12 | 0 | 0 | 0 | 0 | 0

Source: PubChem (National Center for Advancing Translational Sciences (NCATS))
